Many of the other results were omitted from the sample, so hits are more common in it than they were.
HIV RNase H inh-1 – inhibitors of HIV-1 reverse transcriptase RNase H; P04585; RT-RNase H RNA/DNA duplex cleavage, fluorescence; inhibition, % at 10 µM; hit rate 1.9% among 65,000; in the data active = inhibition above about 50%
HIV RNase H inh-2 – confirmation of HIV-1 reverse transcriptase RNase H inhibitors; shares compounds with HIV RNase H inh-1; inhibition, % at 10 µM; Recombinant RT RNase H, fluorescent RNA/DNA duplex cleavage; hit rate 39% among 1,000; AID 651; in the data active = inhibition above about 48%; inconclusive = no clear call, values can overlap the other calls
Numbers stand for hits; – = inactive; ? = inconclusive.

SMILES	HIV RNase H inh-1	others
COc1ccc(-c2nc(N3CCCC3)[nH]c(=O)c2C#N)cc1	–
O=C(c1ccc2c(c1)OCCCO2)c1cccs1	–
Nc1sc2c(c1C(=O)NC1CCS(=O)(=O)C1)CCC2 (configuration not stated)	66.5	HIV RNase H inh-2=74.1
CCn1c(SCC(=O)N2CCC(C(N)=O)(N3CCCCC3)CC2)nnc1-c1ccccc1	–
S=c1nc(C2CC2)[nH]c2ccccc12	84.0	HIV RNase H inh-2=69.2
Cc1c(=O)n(OCc2ccccc2F)c2ccccc2[n+]1[O-]	–
Cc1cccc2cc(COC(=O)C(C)(C)C)c(=O)[nH]c12	–
CCOc1ccccc1CN1C(=O)NC(C)(c2ccccc2)C1=O (configuration not stated)	–
Cc1ccc(NC(=O)COC(=O)c2ccc3c(c2)NC(=O)C2CCCN32)cc1C (configuration not stated)	–
CC(=O)c1c(C)oc2ccc(NS(=O)(=O)c3ccc(O)c(C(=O)O)c3)cc12	–
CCCC(=O)Nc1ccccc1NC(=O)C1CCCCC1	–
O=C1C=Cc2ccccc2C1=O	94.9	HIV RNase H inh-2=66.9
CCOC(=O)c1c(NC(=O)c2cccs2)sc(C(=O)N2CCOCC2)c1C	–
CCCC(=O)Nc1sc2c(c1C#N)CCCC2	–
CCOC(=O)c1c(N)sc(C(N)=O)c1C	–
CCOC(=O)c1[nH]c2ccc(OC)cc2c1NC(=O)CN1CCN(c2ccccn2)CC1	–
CCOC(=O)c1[nH]c2ccc(OC)cc2c1NC(=O)CN1CCC2(CC1)OCCO2	74	HIV RNase H inh-2=–
COCCNC(=O)c1c(N)sc2c1CCCC2	62.5	HIV RNase H inh-2=–
CC(=O)C1=C(C)NC(SCSc2ccccc2)=C(C#N)C1c1cccnc1 (configuration not stated)	–
O=C(c1ccc(CS(=O)(=O)c2cccc(C(F)(F)F)c2)o1)N1CCN(c2ccccn2)CC1	–
CCOC(=O)CCCOC(=O)c1ccc(S(=O)(=O)N(C)C)cc1	–
O=C(Cn1cc2c(n1)CCCC2)N1CCCc2ccccc21	–
Cn1c(=O)[nH]c(=O)c2c1nc(N1CCCCC1)n2CCCSc1nc2ccccc2s1	–
C=CCn1c(SCC(N)=O)nnc1-c1cc(Br)ccc1O	–
COCCOC(=O)c1c(C)nc(SCC(=O)Nc2ccc(OC)cc2)c(C#N)c1-c1ccco1	–
SMILES	HIV RNase H inh-1	others
COc1ccc(C(=O)N2CCCC(c3nc(-c4ccc(OC)c(OC)c4)no3)C2)c(OC)c1 (configuration not stated)	–
CC1(C)Oc2ccc(C(=O)N3CCCC3)cc2N(CC(=O)NCc2ccccc2)C1=O	–
C=CCn1c(N)c(C(=O)NCc2cccnc2)sc1=S	–
Cc1cc(C)cc(N(CC(=O)NCC2CCCO2)C(=O)CCC(=O)Nc2cc(C)on2)c1 (configuration not stated)	–
CCOC(=O)Cn1c(=O)oc2cc(S(=O)(=O)Nc3cc(OCC)ccc3OCC)ccc21	–
COc1ccc(-n2ncc3c(N4CCN(c5cc(C)ccc5C)CC4)ncnc32)cc1	54.0	HIV RNase H inh-2=–
CCCCOc1ccc(OCCNS(=O)(=O)N(C)C)cc1	–
CCOC(=O)c1[nH]c2ccc(OC)cc2c1NC(=O)C(C)N1CCC2(CC1)OCCO2 (configuration not stated)	–
CCCCSc1nc(C)c(CC(=O)OC)c(=O)[nH]1	–
CCC(C)(C)n1nnnc1CN(Cc1cc2cc(OC)c(OC)cc2[nH]c1=O)C1CCCC1	–
CCOC(=O)c1c(NC(=O)c2ccco2)sc(C(=O)N2CCCC2)c1C	–
CCOC(=O)c1c(NC(=O)c2ccco2)sc2c1CCCCC2	–
Cc1cc(C)c(S(=O)(=O)Nc2ccc(O)cc2)cc1C	–
CCCC(=O)Nc1cc(OC)c(NC(=O)NC2CCCCC2)cc1OC	53.0	HIV RNase H inh-2=–
COc1ccccc1OC1=NS(=O)(=O)c2ccccc21	–
Cc1ccc(NC(=O)CSc2nnc(CCCCCNC(=O)OC(C)(C)C)o2)c(C)c1	–
N#Cc1sc2nc3c(c(-c4cccnc4)c2c1N)CCC3	–
CCc1c(C)sc(NC(=O)c2cc(C)on2)c1C#N	–
CC(C(N)=O)N1C(=O)C2C3C=CC(C3)C2C1=O (configuration not stated)	–
CCN1C(=C2C(=O)c3ccccc3C2=O)C=Cc2ccccc21	–
Cc1ccccc1CN1CCN(CC(=O)NCc2ccccc2)C1=O	–
Cc1ccc(S(=O)(=O)N2CCOCC2)cc1C(=O)OCC(=O)N1CCc2ccccc2C1	–
COC(=O)c1sc(N2C(=O)c3oc4ccccc4c(=O)c3C2c2cccs2)nc1C (configuration not stated)	93	HIV RNase H inh-2=57
C=CCn1c(=O)c(C(=O)NCCc2ccccc2)c(O)c2ccccc21	–
COc1ccc(CN/C(C)=C(/C#N)C(N)=O)cc1OC	–
SMILES	HIV RNase H inh-1	others
N#Cc1ccccc1NC(=O)CSc1nccn1CCc1ccccc1	–
CCOC(=O)c1c(NC(N)=O)sc(C)c1C	–
COc1ccc(N2CC(C(=O)Nc3ccc4c(c3)OCO4)CC2=O)cc1 (configuration not stated)	–
CC(C)c1nc(=S)c2ccccc2[nH]1	–
Cn1cccc1Cc1nnc(SCC(=O)Nc2ccc(Cl)cc2)n1-c1ccc(F)cc1	–
COc1ccc(NC(=O)c2cc(C(C)C)on2)cc1OC	–
C=CCn1c(=O)c(C(=O)Nc2nnc(C)s2)c(O)c2ccccc21	83	HIV RNase H inh-2=98
COc1cc(NC(=O)CCCC(=O)OCC(F)(F)C(F)F)nc(OC)n1	–
O=C(CCn1c(=O)c2ccccc2n(Cc2cc(=O)n3ccccc3n2)c1=O)NCc1ccco1	–
Cc1nc(NC(=O)CSc2nc3cccnc3n2Cc2ccccc2)sc1C	–
O=c1[nH]c(=O)n(Cc2ccco2)c2c1C(C(F)(F)F)(C(F)(F)F)N=C(C1CCCCC1)N2	69.6	HIV RNase H inh-2=–
COc1ccc(NC(=O)Cn2nnc(-c3ccccc3N)n2)cc1OC	–
CCOc1cc(C(=O)N2CCOCC2)ccc1OCc1ccccc1	–
COCCn1c(Cc2ccccc2)nnc1SCC(=O)NC(C)C	–
COc1ccccc1C(=O)NCCC(=O)N1CC(=O)Nc2ccccc21	–
COc1ccc(-c2c3c([nH]c(=S)c2C#N)CCC3)cc1	80.6	HIV RNase H inh-2=–
Cc1nn(Cc2ccccc2)c(C)c1NC(=O)c1cc2nc(-c3ccco3)cc(C(F)(F)F)n2n1	–
CCn1c(SC(=O)NC2CCCCC2)nnc1-c1cccs1	–
O=C(NCc1ccccc1)c1c(O)c2cccc3c2n(c1=O)CCC3	–
CC1(C)Cc2c(c(N3CCOCC3)nc3sc(-c4ccc(C(=O)O)o4)c(N)c23)CO1	–
O=C(Nc1nc(-c2ccco2)c(-c2ccco2)s1)C1CC(=O)N(c2ccc3c(c2)OCCO3)C1 (configuration not stated)	74.5	HIV RNase H inh-2=–
CNC(=O)c1c(N)sc2c1CCCCC2	83.9	HIV RNase H inh-2=?
CN(Cc1ccccc1)S(=O)(=O)c1ccc2[nH]cc(C(=O)NCC3CCCO3)c(=O)c2c1 (configuration not stated)	–
Cc1nnc2ccc(Oc3ccc(-c4ccccc4)cc3)nn12	–
CC(C)OC(=O)c1c(N)sc2c1CCCC2	87.1	HIV RNase H inh-2=?
SMILES	HIV RNase H inh-1	others
O=C(Nc1ccc(N2CCCCC2)cc1)c1ccccc1	–
COc1ccccc1N1CCN(C(=O)CN(c2ccccc2OC)S(=O)(=O)c2ccccc2)CC1	–
Cc1[nH]c(=O)[nH]c(=O)c1S(=O)(=O)N1CCCC1	–
O=C(NCc1ccc(F)cc1)c1c(O)c2cccc3c2n(c1=O)CCC3	–
CCSc1nnc(NC(=O)Cc2ccc(OC)c(S(=O)(=O)N3CCOCC3)c2)s1	–
CC1CC(C)(C)NC(=O)O1 (configuration not stated)	–
C=CCn1c(SCc2nc3ccccc3c(=O)[nH]2)nnc1-c1cc2cc(Cl)ccc2o1	–

Assay outcomes (PubChem BioAssay)
